Data published in PubChem BioAssay (Tox21).
Values joined by “and” are separate entries in the source; they are usually repeats but may differ in a detail not shown here. Identical values can stand only once. Results filed as inconclusive are left out. A structure can be active in one record and inactive in another. Active and inactive are the calls of the source. Unless noted, calls come from the whole dose curve; as a rule, active = well fitted curve in the direction sought with a large enough effect in the repeat runs; inconclusive = weak or mixed curves; inactive = no such curve, though single readings can be large; an effect the other way counts as inactive or inconclusive.

How the values were obtained:
[1] = qHTS assay to identify small molecule antagonists of the glucocorticoid receptor (GR) signaling pathway - cell viability counter screen (AID 720693); note: nearly all actives have a fitted effect of over 55% in size; note: potency is the fitted concentration of half-maximal effect
[2] = qHTS assay for identifying genotoxic compounds that show differential cytotoxicity against isogenic chicken DT40 cell lines with known DNA damage response pathways - Rad54/Ku70 mutant cell line (AID 743015); note: nearly all actives have a fitted effect of over 60% in size; note: potency is the fitted concentration of half-maximal effect
[3] = qHTS assay to identify small molecule antagonists of the androgen receptor (AR) signaling pathway - cell viability counter screen (AID 743033; note: nearly all actives have a fitted effect of over 45% in size; note: potency is the fitted concentration of half-maximal effect)
[4] = qHTS assay to identify small molecule antagonists of the androgen receptor (AR) signaling pathway using the MDA cell line - cell viability counter screen (AID 743041; note: nearly all actives have a fitted effect of over 45% in size; note: potency is the fitted concentration of half-maximal effect)
Outline: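 qHTS viability read-out; MDA-kb2 AR-luc; R1881-stimulated; 16 h exposure at 37C, 0% CO2; CellTiter-Fluor, 30 min; fluorescence intensity.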

[5] = qHTS assay for identifying genotoxic compounds that show differential cytotoxicity against isogenic chicken DT40 cell lines with known DNA damage response pathways - wild type cell line (AID 743012); note: nearly all actives have a fitted effect of over 60% in size; note: potency is the fitted concentration of half-maximal effect
Outline: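 300 wt DT40 cells/well; cpd (DMSO) pintool-transferred after ~0.5 h at 37 C/5% CO2; 40 h incubation; CellTiter-Glo added, 30 min RT; luminescence read.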

[6] = qHTS assay for identifying genotoxic compounds that show differential cytotoxicity against isogenic chicken DT40 cell lines with known DNA damage response pathways - Rev3 mutant cell line (AID 743014); note: nearly all actives have a fitted effect of over 55% in size; note: potency is the fitted concentration of half-maximal effect
[7] = target: Androgen receptor (Homo sapiens) (UniProt P10275); test: qHTS assay to identify small molecule agonists of the androgen receptor (AR) signaling pathway using the MDA cell line (AID 743040; note: nearly all actives have a fitted effect of over 20% in size)
Outline: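 Agonist activity is measured as luciferase luminescence in human MDA-kb2 cells whose MMTV reporter responds to both AR and GR. Compounds in DMSO incubate 16 h at 37C, 0% CO2, and ONE-Glo is read after 30 min.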

[8] = target: Androgen receptor (Homo sapiens) (UniProt P10275); test: qHTS assay to identify small molecule antagonists of the androgen receptor (AR) signaling pathway using the MDA cell line (AID 743042; note: nearly all actives have a fitted effect of over 55% in size; note: potency is the fitted concentration of half-maximal effect)
Outline: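 MDA-kb2 cells (human breast carcinoma, stably carrying an MMTV-luciferase reporter responsive to AR and GR) were plated at 3,000 cells/well and preincubated 5 hr at 37C, then given compound plus R1881 agonist for 16 h. ONE-Glo luminescence was read.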

[9] = target: Androgen receptor (Homo sapiens) (UniProt P10275); test: qHTS assay to identify small molecule antagonists of the androgen receptor (AR) signaling pathway (AID 743035; active = well fitted inhibition curve with a large enough effect in the signal ratio in the repeat runs, not every such curve was filed as active; the % refers to the signal ratio; note: potency is the fitted concentration of half-maximal effect)
Outline: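 In this cell-based reporter screen, compounds were tested in concentration series against R1881-activated HEK293 cells expressing beta-lactamase under UAS control; after 16 h at 37C, FRET substrate was added and fluorescence read 2 h later.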

Sequence of Androgen receptor (Homo sapiens) (P10275 whole entry, looked up): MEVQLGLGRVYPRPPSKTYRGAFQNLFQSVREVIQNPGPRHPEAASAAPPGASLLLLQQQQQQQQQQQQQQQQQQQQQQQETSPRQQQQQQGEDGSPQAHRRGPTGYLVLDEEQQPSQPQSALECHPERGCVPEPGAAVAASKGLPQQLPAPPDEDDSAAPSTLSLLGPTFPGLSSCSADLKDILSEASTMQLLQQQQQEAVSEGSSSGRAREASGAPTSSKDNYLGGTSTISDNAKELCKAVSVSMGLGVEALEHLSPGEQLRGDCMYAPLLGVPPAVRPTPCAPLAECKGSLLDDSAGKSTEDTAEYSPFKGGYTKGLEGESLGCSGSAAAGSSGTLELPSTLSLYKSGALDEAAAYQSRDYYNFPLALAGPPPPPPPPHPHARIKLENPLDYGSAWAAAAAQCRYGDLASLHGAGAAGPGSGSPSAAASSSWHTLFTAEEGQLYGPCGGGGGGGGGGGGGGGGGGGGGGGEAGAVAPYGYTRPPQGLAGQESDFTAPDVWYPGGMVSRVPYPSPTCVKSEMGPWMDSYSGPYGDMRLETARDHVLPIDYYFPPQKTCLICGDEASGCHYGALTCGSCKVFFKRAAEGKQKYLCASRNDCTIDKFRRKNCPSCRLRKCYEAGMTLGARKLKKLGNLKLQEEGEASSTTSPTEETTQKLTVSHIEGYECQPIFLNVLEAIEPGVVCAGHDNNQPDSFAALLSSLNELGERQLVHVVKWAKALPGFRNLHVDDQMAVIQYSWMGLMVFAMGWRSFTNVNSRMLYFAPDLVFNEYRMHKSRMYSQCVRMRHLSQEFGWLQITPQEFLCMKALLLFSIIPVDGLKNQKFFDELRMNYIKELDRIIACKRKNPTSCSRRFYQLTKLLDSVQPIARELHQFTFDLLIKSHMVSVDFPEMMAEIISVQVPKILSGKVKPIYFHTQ

| SMILES | Potency [1] | Potency [2] | Potency [3] | Potency [4] | Potency [5] | Potency [6] | Potency [7] | Potency [8] | Potency [9] |
| --- | --- | --- | --- | --- | --- | --- | --- | --- | --- |
| COC(=O)[C@]1(C)CCC[C@@]2(C)[C@H]1CC=C1C=C(C(C)C)CC[C@@H]12 | inactive | 61.1 µM (active) | inactive | inactive |  |  |  |  |  |
| Cc1c(-c2ccc(O)cc2)n(Cc2ccc(OCCN3CCCCCC3)cc2)c2ccc(O)cc12 |  | 13.3 µM (active) |  |  | 11.9 µM (active) | 13.3 µM (active) |  |  |  |
| O=C(O)Cc1ccc(OCCNC[C@H](O)c2ccccc2)cc1 | inactive |  | inactive | inactive |  |  | inactive | inactive |  |
| O=C(Oc1ccccc1)c1cccc(C(=O)Oc2ccccc2)c1 | inactive | 67 µM (active) | inactive | inactive |  | 72.3 µM (active) | inactive | inactive |  |
| CC(=O)Oc1ccc(C2(c3ccc(OC(C)=O)cc3)C(=O)Nc3ccccc32)cc1 | inactive |  | inactive |  |  | inactive |  |  |  |
| C=CC(=C)CCC=C(C)C | inactive |  | inactive | inactive |  |  |  |  |  |
| COC(=O)CC(C)CCC=C(C)C (configuration not stated) | inactive |  | inactive | inactive |  |  |  |  |  |
| CCCCCCCC/C=C\CCCCCCCC(=O)NCc1ccc(O)c(OC)c1 | 21.3 µM (active) | 18.8 µM (active) | inactive | inactive | 13.3 µM (active) |  |  |  |  |
| CCNc1nc(NC(C)CC)nc(OC)n1 (configuration not stated) | inactive |  | inactive | inactive |  |  |  |  |  |
| CCCCC(CC)COC(=O)c1ccc(O)cc1 (configuration not stated) | 43.5 µM (active) | 48.6 µM (active) | inactive | inactive |  | 43.1 µM (active) and 48.6 µM (active) |  |  |  |
| NC(=O)c1nc(-c2cccc(-c3cc(F)ccc3OCC(F)(F)C(F)(F)F)c2)n[nH]1 |  | 13.7 µM (active) | 21.9 µM (active) | 61.1 µM (active) | 17.2 µM (active) | 24.3 µM (active) | inactive | 61.1 µM (active) | 13.8 µM (active) |
| CCCCCCCCCCCCN(CCO)CCO |  | 0.609 µM (active) | 43.5 µM (active) | 19.3 µM (active) | 0.86 µM (active) | 0.172 µM (active) | inactive | 15.3 µM (active) |  |
| CNC(=S)NN |  | 7.7 µM (active) | 3.89 µM (active) | 48.6 µM (active) | 7.7 µM (active) | 7.7 µM (active) |  |  |  |
| CO[C@H]1C=CO[C@@]2(C)Oc3c(C)c(O)c4c(O)c(cc(O)c4c3C2=O)NC(=O)/C(C)=C\C=C/[C@H](C)[C@H](O)[C@@H](C)[C@@H](O)[C@@H](C)[C@H](OC(C)=O)[C@@H]1C |  | inactive and 12.3 µM (active) | inactive and 49.3 µM (active) |  | inactive and 13.8 µM (active) | inactive and 6.91 µM (active) |  |  |  |
| O=C(Nc1ccc(Cl)c(Cl)c1)c1cc(Cl)cc(Cl)c1O |  | 4.86 µM (active) | 1.95 µM (active) | 12.2 µM (active) | 6.11 µM (active) | 4.86 µM (active) |  |  |  |
| CC=O |  | 0.0717 µM (active) | 22.9 µM (active) | 63.9 µM (active) | 0.0717 µM (active) | 0.057 µM (active) |  |  |  |
| CC(=O)OC(OC(C)=O)c1ccc([N+](=O)[O-])o1 |  | 15.6 µM (active) | 22.3 µM (active) |  | 19.7 µM (active) | 5.54 µM (active) |  |  |  |
| CC(NCCC(c1ccccc1)c1ccccc1)c1ccccc1 (configuration not stated) |  | 5.31 µM (active) | 21.3 µM (active) | 23.7 µM (active) | 2.98 µM (active) | 4.22 µM (active) | inactive | 23.7 µM (active) | 21.3 µM (active) |
| CCCCCCCCCC(=O)N(C)C |  | inactive | inactive | inactive | inactive | inactive |  |  |  |
| O[C@@H](c1cc(C(F)(F)F)nc2c(C(F)(F)F)cccc12)[C@H]1CCCCN1 |  | 5.31 µM (active) | 23.9 µM (active) |  | 4.73 µM (active) | 4.73 µM (active) |  |  |  |
| COC(=O)C1=C(C)NC(C)=C(C(=O)OCCCN2CCC(c3ccccc3)(c3ccccc3)CC2)C1c1cccc([N+](=O)[O-])c1 (configuration not stated) |  | 6.68 µM (active) | 21.3 µM (active) |  | 4.73 µM (active) | 6.68 µM (active) | inactive |  | 16.9 µM (active) |
